{"source": "the supplement of paper PMC8728848", "assay_in_all_cases": "glycan array binding signal (z-score within array); higher = stronger binding", "details_in_all_cases": "glycan notation: IUPAC condensed, linker removed", "key": {"[1]": {"target": "Man(a1-3)[Man(a1-6)]Man(a1-6)[Man(a1-3)]Man(b1-4)GlcNAc(b1-4)GlcNAc", "in_short": "(§1)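 The binding signal is a Z-score computed within each array. Data were drawn from 3228 arrays in the Consortium for Functional Glycomics database, restricted to those with a known protein sequence. Scores were averaged over arrays of the same protein sequence at different concentrations or buffers, and over linkers, and negative values can be taken as non-binding.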"}, "[2]": {"target": "Man(a1-3)[Man(a1-6)]Man(b1-4)GlcNAc(b1-4)GlcNAc", "in_short": "as §1"}, "[3]": {"target": "Man(a1-3)[Man(a1-6)]Man(b1-4)GlcNAc(b1-4)[Fuc(a1-6)]GlcNAc", "in_short": "as §1"}, "[4]": {"target": "Neu5Ac(a2-3)Gal", "in_short": "as §1"}, "[5]": {"target": "Neu5Ac(a2-3)Gal(b1-3)GalNAc(b1-4)[Neu5Ac(a2-3)]Gal(b1-4)Glc", "in_short": "as §1"}, "[6]": {"target": "Neu5Ac(a2-3)Gal(b1-3)GlcNAc(b1-6)GalNAc", "in_short": "as §1"}, "[7]": {"target": "Neu5Ac(a2-3)Gal(b1-4)GlcNAc(b1-2)[Neu5Ac(a2-3)Gal(b1-4)GlcNAc(b1-6)]Man(a1-6)[Neu5Ac(a2-3)Gal(b1-4)GlcNAc(b1-2)Man(a1-3)][GlcNAc(b1-4)]Man(b1-4)GlcNAc(b1-4)GlcNAc", "in_short": "as §1"}, "[8]": {"target": "Neu5Ac(a2-3)Gal(b1-4)GlcNAc(b1-3)Gal(b1-4)GlcNAc(b1-3)[Neu5Ac(a2-3)Gal(b1-4)GlcNAc(b1-3)Gal(b1-4)GlcNAc(b1-6)]GalNAc", "in_short": "as §1"}, "[9]": {"target": "Neu5Ac(a2-3)Gal(b1-4)[Fuc(a1-3)]GlcNAc(b1-3)Gal(b1-4)GlcNAc", "in_short": "as §1"}, "[10]": {"target": "Neu5Ac(a2-3)Gal(b1-4)[Fuc(a1-3)]GlcNAc(b1-6)[Gal(b1-3)]GalNAc", "in_short": "as §1"}, "[11]": {"target": "Neu5Ac(a2-3)[Neu5Ac(a2-6)]GalNAc", "in_short": "as §1"}, "[12]": {"target": "Neu5Ac(a2-6)Gal(b1-4)GlcNAc(b1-2)Man(a1-3)[Man(a1-6)]Man(b1-4)GlcNAc(b1-4)GlcNAc", "in_short": "as §1"}, "[13]": {"target": "Neu5Ac(a2-6)Gal(b1-4)GlcNAc(b1-2)Man(a1-6)[Man(a1-3)]Man(b1-4)GlcNAc(b1-4)GlcNAc", "in_short": "as §1"}, "[14]": {"target": "Neu5Ac(a2-6)Gal(b1-4)GlcNAc(b1-3)Gal(b1-4)GlcNAc(b1-2)Man(a1-3)[Neu5Ac(a2-6)Gal(b1-4)GlcNAc(b1-3)Gal(b1-4)GlcNAc(b1-2)Man(a1-6)]GalNAc", "in_short": "as §1"}, "[15]": {"target": "Neu5Ac(a2-6)Gal(b1-4)GlcNAc(b1-3)Gal(b1-4)GlcNAc(b1-3)Gal(b1-4)GlcNAc(b1-2)Man(a1-3)[Neu5Ac(a2-6)Gal(b1-4)GlcNAc(b1-3)Gal(b1-4)GlcNAc(b1-3)Gal(b1-4)GlcNAc(b1-2)Man(a1-6)]GalNAc", "in_short": "as §1"}, "[16]": {"target": "Neu5Ac(a2-6)GalNAc(b1-4)GlcNAc", "in_short": "as §1"}, "[17]": {"target": "Neu5Ac(a2-8)Neu5Ac(a2-8)Neu5Ac(a2-3)[Gal(b1-3)GalNAc(b1-4)]Gal(b1-4)Glc", "in_short": "as §1"}, "[18]": {"target": "Neu5Ac(b2-6)GalNAc", "in_short": "as §1"}}, "note": "About 410 targets per protein were measured; listed, in parts, are those with the strongest signals and a random draw of the rest.", "data": [{"binder": "HHA (Hippeastrum hybrid) (protein) MQQDCNLVLYDVDKPIWASNTGGLARDCHLNMQSDGNLVVYAPRNQVIWASNTQGENGNYVCILQKDRNVVIYGTARWATGTNIHGAGIVGVPGSAPQNTTAEMIKLVRKYLITK", "values": [{"measurement": "glycan array binding signal (z-score)", "setting": "[1]", "result": 5.15}, {"measurement": "glycan array binding signal (z-score)", "setting": "[2]", "result": 8.3}, {"measurement": "glycan array binding signal (z-score)", "setting": "[3]", "result": 6.07}, {"measurement": "glycan array binding signal (z-score)", "setting": "[4]", "result": -0.214}, {"measurement": "glycan array binding signal (z-score)", "setting": "[5]", "result": -0.218}, {"measurement": "glycan array binding signal (z-score)", "setting": "[6]", "result": -0.216}, {"measurement": "glycan array binding signal (z-score)", "setting": "[7]", "result": -0.221}, {"measurement": "glycan array binding signal (z-score)", "setting": "[8]", "result": -0.187}, {"measurement": "glycan array binding signal (z-score)", "setting": "[9]", "result": -0.211}, {"measurement": "glycan array binding signal (z-score)", "setting": "[10]", "result": -0.179}, {"measurement": "glycan array binding signal (z-score)", "setting": "[11]", "result": -0.215}, {"measurement": "glycan array binding signal (z-score)", "setting": "[12]", "result": 0.002}, {"measurement": "glycan array binding signal (z-score)", "setting": "[13]", "result": 3.55}, {"measurement": "glycan array binding signal (z-score)", "setting": "[14]", "result": -0.165}, {"measurement": "glycan array binding signal (z-score)", "setting": "[15]", "result": -0.107}, {"measurement": "glycan array binding signal (z-score)", "setting": "[16]", "result": -0.222}, {"measurement": "glycan array binding signal (z-score)", "setting": "[17]", "result": -0.177}, {"measurement": "glycan array binding signal (z-score)", "setting": "[18]", "result": -0.213}]}]}
